From PubChem
Shown are actives, neighbours in structure and some others; about 4.8% of the full set was active somewhere.
ALR inh: inhibitors of human ALR sulfhydryl oxidase, primary screen, biochemical, H2O2 detection, HRP-luminol luminescence, single point. FAD-linked sulfhydryl oxidase ALR (Homo sapiens), P55789. purified ALR, DTT oxidation. inhibition, % (no concentration beside the values). 290,000 tested, 3.8% active;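 active = mean replicate inhibition above about 79%, with every replicate also reaching it, limit read from the data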
Target sequence (P55789 whole entry, looked up): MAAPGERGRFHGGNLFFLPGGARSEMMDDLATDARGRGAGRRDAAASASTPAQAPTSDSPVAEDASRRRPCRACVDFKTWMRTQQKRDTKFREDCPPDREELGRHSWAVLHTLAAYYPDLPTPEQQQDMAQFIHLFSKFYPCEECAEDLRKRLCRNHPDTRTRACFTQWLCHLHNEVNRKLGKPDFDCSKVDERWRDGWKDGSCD
AI-2 QS modul: Vibrio harveyi AI-2 quorum sensing modulators, primary screen, JMH597 strain, luminescence/OD600 ratio. Vibrio harveyi JMH597 AI-2 luminescence/OD600 ratio, 9 h; active compounds read low; strain lacks LuxN and CqsS sensors; 0 = neutral-control median. activity change, % at 7.5 µM. 300,000 tested, 0.4% active. AID 2094, 2009; in the data active = activity change below about -75%, passing the limit was not always enough;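 also: luminescence divided by OD600 gain over 9 h not by final OD600 alone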
HIF activator: HIF pathway transcriptional activators, primary screen, cell-based, U2OS HRE-luciferase, luminescence. U2OS HRE-luciferase reporter; normalized: DMSO 0%, desferrioxamine 100%. activation, % at 7.5 µM (by protocol). 300,000 tested, 0.32% active. AID 1910, 2009;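 active = mean activation of at least 10% of the iron chelator positive control signal, with at least half of replicates also reaching 10%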
Mot1-301 SUMO: yeast Mot1-301 growth rescue at high temperature, primary screen, SUMOylation pathway inhibitor project, S. cerevisiae, ATP luminescence, 38.5C; S. cerevisiae Mot1-301 growth rescue; percent above DMSO median, 100 means doubled; AID 2716, 2010; 320,000 tested, 1% active; growth rescue, % at 18.8 µM;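 active = every valid replicate shows activation above 250% relative to neutral control wells; inactive = the rest, any valid replicate at or below 250%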;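 also: OY570 slx delta 5 strain wells were the positive control but not used for scaling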
Starred values were filed as active, the others as inactive; ? = inconclusive; . = no result given.

SMILES	ALR inh	AI-2 QS modul	HIF activator	Mot1-301 SUMO
O=C(NC1CCCCC1)c1cc(S(=O)(=O)N2CCCC2)ccc1Cl	.	9	0	5
COc1c(-c2ccc(O)c(O)c2)oc2cc(O)cc(O)c2c1=O	98*	46	1	20
Cn1c2ccccc2c2cc(C(=O)N3CCN(CCO)CC3)sc21	99*	29	0	-2
COc1ccccc1NC(=O)Nc1nc(CC(=O)NCc2ccc(F)cc2)cs1	4	14	-28	-3
Cc1ccc2c(c1)c1c(n2C)-c2[nH]ncc2CC1	94*	68	2	96
CCCC(=O)NC(c1ccc(C)cc1)c1ccc2cccnc2c1O (stereo unspecified)	.	-27	125*	1
CCN(CC)CCOc1ccc2c(c1)C(=NO)c1cc(OCCN(CC)CC)ccc1-2	-2	33	62*	7
COC(=O)C1CSC(C(=O)OC)N1C(=O)CN1CCN(c2ccccc2)CC1 (stereo unspecified)	91*	19	-1	-6
CCc1ccc(/C(C)=N\Nc2ccc([N+](=O)[O-])cc2)cc1	1	-37	3	22
O=C(Nc1nc(-c2ccccc2)ns1)c1cccs1	88*	18	1	41
O=C(Nc1nc(-c2cccs2)cs1)c1ccc(S(=O)(=O)N2CCCCC2)cc1	.	3	0	77
Cc1ccc(Nc2c(F)c(F)c(F)c(F)c2C(=O)O)cc1	87*	-31	0	-3
COc1cccc(-c2nc(CS(=O)(=O)CC(=O)Nc3c(C)cccc3C)c(C)o2)c1	11	23	0	-25
Cn1cnnc1SCC(=O)c1cc2ccccc2o1	88*	13	0	-20
COc1cc(C(=O)N2CCN(C(=O)Cc3ccccc3)CC2)cc(OC)c1OC	-2	16	13*	37
O=C(CC1OC(=O)c2ccccc21)Nc1ccccc1N1CCOCC1 (stereo unspecified)	-7	18	0	-6
COC(=O)CSc1nc(C(C)C)nc2ccccc12	-11	12	0	-4
CC(Cn1cncn1)C(=O)N1CCN(S(=O)(=O)c2ccccc2)CC1 (stereo unspecified)	20	.	0	-1
Cc1ccc2c(c1)c1c(n2CC(O)CN2CCOCC2)CCCC1 (stereo unspecified)	9	-4	0	-4
Cc1cc(C)cc(NC(=O)C2CCCN(S(=O)(=O)c3cnc[nH]3)C2)c1 (stereo unspecified)	42	52	.	-11
Cc1ccccc1OCC(=O)NCCc1nc2ccccc2[nH]1	99*	7	1	20
COc1ccccc1OCC(=O)NNC(=O)CCCC(=O)NNC(=O)COc1ccccc1OC	1	4	0	10
O=C1NC(=O)C2C1C(c1cccs1)NN2Cc1ccccc1 (stereo unspecified)	98*	46	-1	-2
Nc1ccc(CCc2ccc(N)cc2)cc1	85*	17	0	154
Cc1ccc(NC(=S)NNC(=O)c2c([N+](=O)[O-])c(C)nn2C)cc1	12	5	0	-9
SMILES	ALR inh	AI-2 QS modul	HIF activator	Mot1-301 SUMO
CCOC(=O)/C(C#N)=C\C=C1C=CN(C)C=C1	99*	9	3	-10
CCN(c1cccc(C)c1)S(=O)(=O)c1cc2c3c(c1)CCC(=O)N3CCC2	.	19	0	8
Cc1ccccc1C(=O)N1CCC(C(=O)NN2C(=O)NC3(CCC(C)CC3)C2=O)CC1 (stereo unspecified)	-1	.	.	7
COc1ccccc1N1CCN(Cc2cc(=O)n3ccsc3n2)CC1	90*	?	0	150
CCCC(=O)NC(c1ccc(Cl)cc1Cl)c1ccc2cccnc2c1O (stereo unspecified)	-8	28	74*	8
COc1ccc2[nH]c(C(=O)O)c(NS(=O)(=O)c3ccc(C)cc3C)c2c1	98*	14	0	2
O=C1CCCN1CC(O)CS(=O)(=O)Cc1ccccc1Cl (stereo unspecified)	-4	16	-18	-14
Cc1ccc(C(=O)CSc2nc(N)cc(=O)[nH]2)cc1C	99*	1	-1	8
COc1ccccc1/C=N/NC(=S)NCc1ccco1	-13	10	0	-6
Nc1ccc(S(=O)(=O)c2ccccc2)nc1	.	5	1	-6
CCN(CC)CCCN=Cc1c(-c2ccccc2)[nH]n(-c2nc3ccccc3s2)c1=O	98*	-5	1	.
COC(=O)Cc1ccc(NC(=S)NC(C)(C)C)cc1	-6	29	25*	-21
O=C1c2cccc3cccc(c23)C(=O)N1CCCc1n[nH]c(=S)n1-c1ccccc1	92*	8	0	3
CCOC(CCNC(=O)c1cc(-c2cccs2)nc2ccccc12)OCC	-1	2	-1	0
COc1ccc(/C=N/NC(=O)c2cccc(OC(F)(F)C(F)F)c2)c(OC)c1OC	0	4	0	90
O=C(CCNC(=O)C1CCN(S(=O)(=O)c2ccccc2)CC1)Nc1ccccc1	4	-19	0	-8
N#C/C(=C\c1cc(Br)ccc1F)C(=O)NC1CC1	5	5	0	-27
Cc1nc(C)c(/C(O)=C\c2nc3ccc([N+](=O)[O-])cc3oc2=O)o1	99*	5	0	-21
O=C(C1CCC(CNc2c(N3CCOCC3)c(=O)c2=O)CC1)N1CCN(c2ccccc2)CC1 (stereo unspecified)	87*	.	.	-20
O=C(NCc1ccco1)C1CC(c2ccc(C(F)(F)F)cc2)=NO1 (stereo unspecified)	2	-8	0	6
CC(C)(C)C(=O)Nc1ccc(S(=O)(=O)c2ccc(NC(=O)C(C)(C)C)cc2)cc1	-6	10	0	320*
CC(=O)N1CCN=C1SCc1cccc(F)c1	97*	23	2	-17
Cc1cccc(NC(=O)c2ccccc2C(=O)Nc2cccc(C)c2)c1	-3	33	0	-10
Cc1occc1C(=O)Nc1ccc2c(c1)CCC2	96*	32	2	-31
Cc1ccc(CNC(=O)Cn2cccc2C(=O)c2ccccc2)cc1	-8	4	0	21
SMILES	ALR inh	AI-2 QS modul	HIF activator	Mot1-301 SUMO
CCCCN(C)CCCNC(=O)CN1C(=O)COc2ccc(S(=O)(=O)N3CCOCC3)cc21	-14	14	0	.
COc1cccc(-c2nnc(N(C)C(=O)C3CCOC3)s2)c1 (stereo unspecified)	-3	19	5	344*
COc1cc(C2C(C#N)=C(N)N(c3cccnc3)C3=C2C(=O)CCC3)ccc1O (stereo unspecified)	?	15	0	-13
CCC1C(=O)N=C(SCC(=O)Nc2ccccc2)NC1=O (stereo unspecified)	99*	9	0	-30
CCN(CC)CCN(C(=O)c1ccc2c(c1)CCCC2)c1nc2c(C)cccc2s1	-13	5	1	11
Nc1nc2ccc(N3CCOCC3)cc2s1	98*	.	.	-8
COc1cccc(CN2CCC(n3nccc3NC(=O)CCOc3ccccc3)CC2)c1O	94*	28	0	93
Cc1cc(Nc2ccc(Cl)cc2)n(-c2ccccc2)n1	98*	3	0	-10
